Source: PubChem BioAssay
MPTP inh – mitochondrial permeability transition pore inhibitors, primary screen, biochemical, isolated mouse mitochondria, absorbance; Ca2+ swelling absorbance, 30 min; inhibition, % at 10 µM; 360,000 compounds, 1.4% hits; AID 602449, 2012;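 active = inhibition of 50% or more, scaled per plate between neutral and stimulator controls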
FAS-TE inh – FAS thioesterase domain inhibitors, primary screen, biochemical, fluorescence intensity, uHTS. inhibition, % at 15 µM. 360,000 compounds, 0.67% hits. AID 602261, 2012. recombinant FAS-TE, OMFH fluorogenic substrate, fluorescence endpoint. Fatty acid synthase (Homo sapiens), P49327;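 active = compounds whose normalised, plate-corrected inhibition of enzyme fluorescence in the single-dose primary screen is 50% or more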
aDG glyco up – activators of alpha-DG glycosylation, primary screen, uHTS, Pro5-aDG cells, AlphaScreen; alpha-DG glycosylation AlphaScreen (IIH6); 0% Pro5, 100% B10-LARGE cell signal; activation, % at 10 µM; 360,000 compounds, 0.22% hits; AID 624168, 2012;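 active = activation of at least 8% versus controls, or a plate z-score of at least 8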;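 note: Pro5 are CHO cells carrying HIG-tagged alpha-DG that lacks glycosylation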
Yeast superoxide – reduction of superoxide in aged yeast, primary screen, HTS; 330,000 compounds, 0.18% hits; superoxide response (% of plate mean), % at 10 µM; AID 2690, 2010; S. cerevisiae aged cells, superoxide DHE fluorescence; stronger effect = lower value;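 active = superoxide response under a set limit, about three screen SD below normal, cut at about 65% in these data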;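 note: yeast aged for seven days with compound at 30 °C before DHE staining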
Cardio protect – cardioprotection against H2O2-induced cell death, primary screen, uHTS, H9c2 cells, ATPLite luminescence; H9c2 cardiomyocytes, H2O2 injury protection, 2 h; protection from H2O2 cell death, % at 20 µM; 360,000 compounds, 0.63% hits; AID 588492, 2011;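 active = compounds giving at least 50% protection of heart cells from peroxide-induced death in the single-dose screen, raw or plate-pattern-corrected value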
SUMO Mot1 rescue – yeast Mot1-301 growth rescue at high temperature, primary screen, SUMOylation pathway inhibitor project, S. cerevisiae, ATP luminescence, 38.5C; S. cerevisiae Mot1-301 growth rescue; percent above DMSO median, 100 means doubled; growth rescue, % at 18.8 µM; 320,000 compounds, 1% hits; AID 2716, 2010;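 active = every valid replicate shows activation above 250% relative to neutral control wells; inactive = the rest, any valid replicate at or below 250%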
MPTP counter – fluorescence retest of MPTP screen hits in isolated mitochondria, single concentration. 5,000 compounds, 78% hits. AID 624504, 2012. membrane potential, Rhodamine 123 fluorescence. inhibition, % at 10 µM. shares compounds with MPTP inh; in the data active = inhibition above about 22%
MPTP swell DR – mitochondrial permeability transition pore inhibitors, dose response, biochemical, absorbance, uHTS hits; 780 compounds, 58% hits; shares compounds with MPTP inh; IC50, µM; isolated mitochondria swelling; AID 651561, 2012; in the data active = IC50 below about 20 µM
MPTP cs DR – fluorescent counter-screen in isolated mitochondria, dose response, counter-screen for MPTP inhibitor project, biochemical, fluorescence, uHTS hits. shares compounds with MPTP inh. isolated mitochondria counterscreen, fluorescence read-out. IC50, µM. 780 compounds, 49% hits. AID 651564, 2012; in the data active = IC50 below about 80 µM
Numbers stand for hits; 0 = inactive; - = no result shown; ! = not active in a repeat. Compounds with a hit are over-represented: about 3.8% of the library has one in this group of screens.

SMILES | MPTP inh | FAS-TE inh | aDG glyco up | Yeast superoxide | Cardio protect | SUMO Mot1 rescue | MPTP counter | others
O=C(Nc1ccc2c(c1)OCO2)c1cc(C2CCCCN2C(=O)c2ccccc2)on1 (stereo not given) | 0 | 0 | 0 | - | 0 | - | -
CCc1c(C)c(C#N)c2[nH]c3ccccc3n2c1=S | 90 | 0 | 0 | 0 | 0 | 0 | 81
O=C1NC[C@@H](CCCCN2C[C@H](Cc3ccc(O)cc3)N(CCc3ccc(O)cc3)C(=O)C2=O)N(CC2CCCCC2)C1=O | 0 | 0 | 0 | - | - | - | -
CC(C)c1csc(CN2CCC(C(=O)Nc3cccc(-c4ccco4)c3)CC2)n1 | 0 | 0 | 0 | - | 0 | - | -
O=C(CN1C(=O)NC2(CCCC2)C1=O)OCC(=O)c1cccc(Cl)c1 | 0 | 0 | 0 | - | 0 | - | -
O=C(c1cc(COc2ccc(F)cc2Cl)on1)N1CCC(OCc2cccnc2)CC1 | 67.7 | 0 | 0 | 0 | 0 | 0 | 22.6
Cc1ccc(C)c(-c2cc(C(=O)NNC(=S)NCC(C)C)c3ccccc3n2)c1 | 86.6 | 0 | 0 | 0 | 0 | 0 | 80.2
Cc1csc(-c2cc(C(=O)NCc3cc(C(F)(F)F)cc(C(F)(F)F)c3)n[nH]2)c1 | 71.9 | 0 | 0 | - | 0 | - | 77.9
COc1ccc(NC(=S)Nc2ccc(C)c(Cl)c2)cc1OC | 52.5 | 0 | 0 | 0 | 0 | 0 | 100.0
CCN(CC)c1ccc(NC(=O)c2ccccc2)cc1S(=O)(=O)Nc1ccccc1OC | 0 | 0 | 0 | 0 | 0 | 0 | -
Cc1cccc2sc(N(CCCN3CCOCC3)C(=O)CS(=O)(=O)c3ccc(F)cc3)nc12 | 0 | 0 | 0 | 0 | 0 | 0 | -
Cc1c(O)ccc2c(CN(C)Cc3ccccc3)cc(=O)oc12 | 83.7 | 0 | 0 | 0 | 0 | 0 | 61.7
O=C(CCC1CCCN(C(=O)CCCc2ccccc2)C1)N1CCN(c2ccccn2)CC1 (stereo not given) | 0 | 0 | 0 | 0 | 0 | 0 | -
Cc1ccc2c(c1)[C@H]1[C@H](CO2)[C@H](c2ccccc2)[C@]2(C)C(=O)Nc3ccc(Cl)cc3C(=O)N12 | 0 | 0 | 0 | 0 | 0 | 0 | -
COc1ccc(C2=CC(=O)N(Nc3ccccc3)C2=O)cc1 | 61 | 0 | 0 | 0 | 0 | 0 | 0
Cc1ccc(C(=O)Nc2ccc(S(=O)(=O)NCc3ccco3)cc2)cc1 | 0 | 0 | 0 | 0 | 0 | 0 | -
O=C(NNc1ccc(-c2csnn2)cc1)c1ccccc1C(F)(F)F | 0 | 0 | 0 | 0 | 0 | 0 | -
CC(C)(C)c1ccc(OCCC(=O)OCC(=O)NC(=O)NC2CCCC2)cc1 | 0 | 0 | 0 | 0 | 0 | 0 | -
CC(=O)Nc1ccc(S(=O)(=O)Nc2ccc3nc(C)sc3c2)cc1 | 59 | 0 | 0 | 0 | 0 | 0 | 83
O=C(Nc1cccc(C(F)(F)F)c1)c1sc(Cl)nc1C(F)(F)F | 83 | 0 | 0 | 0 | 0 | 0 | 77
CCOC(=O)[C@]12CCCC=C1N(Cc1ccc(Cl)cc1Cl)C(=O)[C@H](CC(=O)NCc1cccc3ccccc13)C2 | 0 | 0 | 0 | - | - | - | -
O=S(=O)(Nc1cc2nc3ccccc3nc2n1Cc1ccccc1)c1ccc(Cl)cc1 | 58.0 | 0 | 0 | 0 | 0 | 0 | 35.6
CCOC(=O)c1ccc(CNC(=O)c2cc(C(C)(C)C)oc2C)o1 | 0 | 0 | 0 | 0 | 0 | 0 | -
O=C(c1cc(COc2ccc3ncccc3c2)on1)N1CCC(O)CC1 | 0 | 0 | 0 | 0 | 0 | 0 | -
OCC1(Cc2ccc(Cl)cc2)CCN(CCCc2ccccc2)CC1 | 53.0 | 0 | 0 | 0 | 0 | 0 | 0 | MPTP swell DR=10
